Bioassay records deposited in PubChem by several laboratories.
MEX-5 binding: C. elegans MEX-5 TCR-2 RNA binding activity; Q9XUB2; MEX-5/FITC-TCR2 RNA binding, fluorescence polarization; active compounds read low; activity score (negative = inhibition of binding), % at 10 µM; hit rate 0.38% among 300,000; AID 1832;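 active = inhibition past about -25% in most replicates, and total fluorescence under double the plate's negative control median, limit read from the data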
BCLXL inh: Bcl-xL (human) inhibition; GST-Bcl-xL / FITC-Bim BH3 peptide fluorescence polarization; inhibition, % at 10.9 µM; AID 2129; hit rate 0.7% among 320,000; Q07817;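 active = inhibition above the mean of all tested compounds plus 3 SD, cutoff set per campaign, cut at about 30% in these data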;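 note: inhibitors lower millipolarization by displacing the labeled peptide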
Target sequence (Q07817 whole entry, looked up): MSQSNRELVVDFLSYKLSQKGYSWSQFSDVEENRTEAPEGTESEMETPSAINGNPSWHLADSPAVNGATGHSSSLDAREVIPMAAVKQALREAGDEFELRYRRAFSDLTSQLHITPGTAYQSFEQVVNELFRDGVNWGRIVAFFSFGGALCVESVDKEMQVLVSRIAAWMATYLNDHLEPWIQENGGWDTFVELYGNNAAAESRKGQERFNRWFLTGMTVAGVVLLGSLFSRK
GLD-1 RNA inh: GLD-1-TGE RNA interaction inhibition (C. elegans) | Q17339 | purified GLD-1 + fluorescein TGE RNA, fluorescence polarization | inhibition, % at 5.96 µM | hit rate 0.44% among 320,000 | AID 2280;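 active = percent inhibition above a per-plate cutoff, the plate mean of test compounds plus 3 SD, cut at about 30% in these data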
eLon inh: E. coli protease La inhibition. hit rate 0.42% among 360,000. inhibition, % at 7.94 µM. purified E. coli Lon protease, fluorescence polarization; in the data active = inhibition above about 13%, passing the limit was not always enough
EBV gp42 block: inhibitors of Epstein-Barr virus glycoprotein 42; Fluorescence polarization binding assay, mP read-out; inhibition, % (tested at 21.74 µM); hit rate 0.42% among 220,000; in the data active = inhibition above about 50%
Target sequence (Q1HVG2 whole entry, looked up): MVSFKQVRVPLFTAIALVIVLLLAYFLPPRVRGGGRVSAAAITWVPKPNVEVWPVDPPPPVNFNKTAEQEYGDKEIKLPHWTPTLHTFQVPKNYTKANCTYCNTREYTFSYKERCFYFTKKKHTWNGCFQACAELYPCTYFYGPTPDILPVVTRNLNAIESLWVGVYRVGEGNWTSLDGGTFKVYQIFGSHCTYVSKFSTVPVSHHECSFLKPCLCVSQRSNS
Numbers stand for hits. Rows were chosen to be rich in hits. Some 1.3% of all compounds tested hit in one or more screens of this group.

For CC(=O)NC(c1ccc(C(C)C)cc1)c1c(O)ccc2ccccc12 (stereo unspecified) the results were MEX-5 binding inactive, BCLXL inh inactive, GLD-1 RNA inh inactive and eLon inh inactive.
`Cc1cc(Nc2ccc(O)cc2)ccc1N` gave BCLXL inh 36 and GLD-1 RNA inh inactive.
For CCN1C/C(=C/c2sccc2C)c2nc3ccccc3c(C(=O)O)c2C1 the results were MEX-5 binding inactive, BCLXL inh inactive, GLD-1 RNA inh inactive, eLon inh inactive and EBV gp42 block inactive.
CN1CC=C2C(C#N)=C(N)C(C#N)(C#N)C(CCc3ccccc3)C2C1 (stereo unspecified) was read as BCLXL inh 89, GLD-1 RNA inh 49, eLon inh 33 and EBV gp42 block inactive.
`Cc1nn(-c2ccccc2)c2c1C(c1ccccc1)C(C#N)=C(N)O2` (stereo unspecified) gave MEX-5 binding inactive, BCLXL inh inactive, GLD-1 RNA inh inactive, eLon inh inactive and EBV gp42 block 131.
For O=C(CC[C@H]1O[C@@H](n2ccc(=O)[nH]c2=O)[C@H](O)[C@@H]1O)NC1CCN(Cc2ccccc2)C1 (stereo partly specified) the results were eLon inh inactive.
Cc1ccc(N(C)S(=O)(=O)c2c(C)noc2/C=C/N(C)C)cc1 was read as MEX-5 binding -30, BCLXL inh inactive, GLD-1 RNA inh inactive and eLon inh inactive.
`CCOC(=O)c1sc(=S)n(-c2ccc(F)c(F)c2)c1N` gave MEX-5 binding inactive, BCLXL inh inactive, GLD-1 RNA inh inactive, eLon inh inactive and EBV gp42 block inactive.
`Cc1nc(S/C(=C/c2ccc(OCc3ccc(C(=O)O)cc3)cc2)C(=O)O)n[nH]1` gave MEX-5 binding -68.9, BCLXL inh inactive, GLD-1 RNA inh inactive, eLon inh inactive and EBV gp42 block inactive.
Screening CN(C)c1c([N+](=O)[O-])cc(N2C(=O)C=CC2=O)cc1[N+](=O)[O-] returned eLon inh inactive.
For CC(c1nc2ccccc2[nH]1)N(C(=O)C1=NNC(=O)CC1)c1ccccc1 (stereo unspecified) the results were eLon inh inactive.
CC(C)c1ccc2nc3sc(C(=O)N4CCc5ccccc5C4)c(N)c3cc2c1 was read as MEX-5 binding inactive, BCLXL inh inactive, GLD-1 RNA inh inactive, eLon inh inactive and EBV gp42 block inactive.
N=c1c(S(=O)(=O)c2ccccc2)cc2c(=O)n3ccccc3nc2n1C1CCCCC1 was read as eLon inh inactive.
`CCCOC(=O)c1ccc(-c2ccc(C=O)o2)cc1` gave MEX-5 binding inactive, BCLXL inh inactive, GLD-1 RNA inh inactive, eLon inh inactive and EBV gp42 block inactive.
For O=C1CCC(=O)N1c1nc2n(n1)C(c1ccccc1)C=C(c1ccc(Br)cc1)N2 (stereo unspecified) the results were MEX-5 binding inactive, BCLXL inh inactive, GLD-1 RNA inh inactive, eLon inh inactive and EBV gp42 block 50.9.
Screening Cc1ccc([C@H]2N[C@]3(CCCN(Cc4ccco4)C3=O)[C@H]3C(=O)N(Cc4ccccc4)C(=O)[C@@H]23)cc1 returned eLon inh inactive.
`Cn1nc(C(F)(F)F)c(C(=O)Nc2ccc(F)cc2F)c1Sc1ccc(C(F)(F)F)cc1` gave MEX-5 binding inactive, BCLXL inh inactive, GLD-1 RNA inh inactive, eLon inh inactive and EBV gp42 block inactive.
For C=CCc1cccc2cc(C(=O)Nc3ccc(S(=O)(=O)Nc4nnc(CC)s4)cc3)c(=O)oc12 the results were MEX-5 binding inactive, BCLXL inh inactive, GLD-1 RNA inh inactive, eLon inh inactive and EBV gp42 block 73.
For CCOC(=O)[C@H]1[C@H]2COc3ccc(OC)cc3[C@@H]2N2C(=O)CN(Cc3ccc(F)cc3)C(=O)[C@@]12C the results were BCLXL inh inactive, GLD-1 RNA inh inactive and eLon inh inactive.
`COc1ccccc1N1C(C)=CC(=C(C#N)c2nc3ccccc3s2)C=C1C` gave MEX-5 binding -38, BCLXL inh inactive, GLD-1 RNA inh inactive, eLon inh inactive and EBV gp42 block 164.
For CCCN(CC(=O)Nc1ccccc1OC)C(=O)CCC(=O)c1ccc(OCC)cc1 the results were BCLXL inh inactive, GLD-1 RNA inh inactive and eLon inh inactive.
Screening COc1ccc(-c2ccc(NS(=O)(=O)c3cc([N+](=O)[O-])c(C)c([N+](=O)[O-])c3)cc2)nn1 returned MEX-5 binding inactive, BCLXL inh inactive, GLD-1 RNA inh inactive and eLon inh inactive.
`CC1(C)CC(=O)C2=C(C1)Nc1ccccc1NC2c1cc(Cl)ccc1O` (stereo unspecified) gave MEX-5 binding inactive, BCLXL inh inactive, GLD-1 RNA inh inactive and eLon inh inactive.
For CC1=CC(C)(C)Nc2ccc(OC(=O)CN3C(=O)c4cccc5cccc(c45)C3=O)cc21 the results were MEX-5 binding inactive, BCLXL inh 36, GLD-1 RNA inh inactive, eLon inh inactive and EBV gp42 block inactive.
For O=C(c1cccs1)[C@@H]1[C@@H]2C(=O)N(Cc3ccc4c(c3)OCO4)C(=O)[C@@H]2C2c3ccccc3C=CN21 (stereo partly specified) the results were MEX-5 binding inactive, BCLXL inh 47.7, GLD-1 RNA inh 39.5 and EBV gp42 block inactive.
For O=C1Nc2ccccc2SC(c2ccccc2)C1O (stereo unspecified) the results were MEX-5 binding inactive, BCLXL inh inactive, GLD-1 RNA inh inactive, eLon inh inactive and EBV gp42 block 66.6.
`COc1ccccc1C1C=C(c2ccc(Cl)cc2)Nc2nc(NS(C)(=O)=O)nn21` (stereo unspecified) gave MEX-5 binding inactive, BCLXL inh 66.3, GLD-1 RNA inh 70.6 and EBV gp42 block inactive.
Screening CCc1ccc2nc3sc(C(=O)N4CCc5ccccc54)c(N)c3cc2c1 returned MEX-5 binding inactive, BCLXL inh inactive, GLD-1 RNA inh inactive and EBV gp42 block 159.
CCn1c2ccc(Cl)cc2c2nc3ccccc3nc21 was read as MEX-5 binding inactive, BCLXL inh inactive, GLD-1 RNA inh inactive and EBV gp42 block inactive.
CCOC(=O)N1CC=C2C(C#N)=C(N)C(C#N)(C#N)[C@H](c3ccsc3)[C@H]2C1 was read as MEX-5 binding inconclusive, BCLXL inh 41, GLD-1 RNA inh inactive, eLon inh inactive and EBV gp42 block inactive.
Screening Cc1[nH][nH]c(=O)c1N=Nc1ccc(S(N)(=O)=O)cc1 returned MEX-5 binding -58.9, BCLXL inh inactive, GLD-1 RNA inh inactive and eLon inh inactive.
O=C(C1CCN(Cc2cn[nH]c2-c2ccc(F)cc2F)CC1)N1CCOCC1 was read as MEX-5 binding inactive, BCLXL inh inactive, GLD-1 RNA inh inactive, eLon inh inactive and EBV gp42 block inactive.
Nc1nc(O)c(N=Nc2ccc(S(N)(=O)=O)cc2)c(=O)[nH]1 was read as MEX-5 binding inactive.
CN1C2C=C3C(C#N)=C(N)C(C#N)(C#N)[C@@H](c4ccsc4)[C@@H]3C1CC2 (stereo partly specified) was read as MEX-5 binding inactive, BCLXL inh inactive, GLD-1 RNA inh inactive and EBV gp42 block inactive.
